Potency data for 40 molecules are collected here from PubChem BioAssay (Tox21).

Molecules are shown by their SMILES. Activity calls are given as the source filed them. A call without a number means that no potency is given here. Calls follow the shape of the dose curve; as a rule, active = well fitted curve in the direction sought with a large enough effect in the repeat runs; inconclusive = weak or mixed curves; inactive = flat fitted curve, though single readings scatter.

The nature of this assay: qHTS assay to test for compound auto fluorescence at 590 nm (red) in HEK293 cell free culture (AID 720683). As to conditions: cell-free medium autofluorescence, Ex540/Em590 red; series mostly up to 91.3 µM. From the text: U.S. Tox21 Program National Center for Advancing Translational Sciences [NCATS] NIH Chemical Genomics Center [NCGC] U.S. Environmental Protection Agency [EPA] National Institutes of Environmental Health Sciences [NIEHS] National Toxicology Program [NTP] U.S. Food and Drug Administration [FDA] Tox21 Assay Overview: Compound auto fluorescence often interferes with screening of the compound library against various biological targets and signaling pathways. Some of these compounds may have fluorophoric properties. Such properties may interfere with the assay outputs resulting in false positives and/or negatives. To decrease such complications and ensure the compound activities are relevant in terms of biological response, the Tox21 10K compound library was screened for auto fluorescence. From the fluorophores used as reporter signals in our screening assays, the auto fluorescence equivalencies of compounds against three fluorophores have been evaluated: Triamterene, Fluorescein and Rose Bengal sodium for blue, green and red fluorescence, respectively. The fluorescence intensities were measured using Excitation/Emission wavelengths at 405/460nm, 485/535nm and 540/590nm for blue, green and red labels, respectively. This assay includes the red fluorescence data.
Tox21 Assay Protocol Summary: 5 uL of culture medium (DMEM containing 10% FBS) per well was dispensed into black wall/clear bottom 1536-well plates using a Multidrop Combi Dispenser (ThermoFisher Scientific, Waltham, MA). After 23 nL compound or DMSO vehicle was transferred into assay plate by a pintool work station (Kalypsys, San Diego, CA), fluorescence intensities in the assay plates were measured by an Envision (PerkinElmer, Shelton, CT) plate reader using three labels for measuring blue, green and red fluorescence at […] 460, 535 and 590nm respectively.
Background: qHTS replaces the single test concentration by a dilution series.
For the molecule `CC1(C)NC(=O)N(c2ccc([N+](=O)[O-])c(C(F)(F)F)c2)C1=O`, the Potency entry is “inactive”.
For the molecule `Cc1ccc(S(=O)(=O)O)cc1C`, the Potency entry is “inactive”.
`IC(I)I`: the Potency result was “inactive”.
Turning to `Cc1ccc2c(c1)C(=O)OC2=O`, the Potency entry is “inactive”.
With `COc1ccc2nc(N)sc2c1`, the Potency result is “inactive”.
Take `O=[Se](O)O`: the Potency entry was “inactive”.
With `CCCCCCCCCCCCO`, the Potency entry is “inactive”.
In the case of `[O-]/[N+](=N\O)c1ccccc1`, the Potency entry is “inactive”.
Regarding `Cc1ccc([N+](=O)[O-])c(C)c1`, the Potency entry is “inactive”.
In the case of `CCCCCCC(C)O` (stereo not given), the Potency entry is “inactive”.
Regarding `Brc1nc2ccccc2s1`, the Potency result is “inactive”.
Turning to `CC(=O)[C@H]1CC[C@H]2[C@@H]3CC=C4C[C@@H](O)CC[C@]4(C)[C@H]3CC[C@]12C`, the Potency result was “inactive”.
For `O=C(CCCN1CCC(O)(c2ccc(Cl)cc2)CC1)c1ccc(F)cc1`, the Potency result was “inactive”.
`Cc1cccc(Nc2ccccc2C(=O)O)c1C`: the Potency result is “inactive”.
With `Cc1ccc(C(C)(C)C)c(O)c1`, the Potency result is “inactive”.
Consider `Cc1ccc(S(=O)(=O)NCl)cc1`, for which the Potency result was “inactive”.
Take `O=S1(=O)CCCO1`: the Potency entry was “inactive”.
Regarding `COCCOCCOCCO`, the Potency entry was “inactive”.
The value for `c1ccc2c(c1)ccc1ncccc12` was “inactive”; that for `NCCN` was “inactive”.
For the molecule `Clc1ccc(Sc2cc(Cl)c(Cl)cc2Cl)cc1`, the Potency result is “inactive”.
The value for `CC(C)(C)c1cccc(C(C)(C)C)c1O` was “inactive”; that for `O=C(O)CCCC(=O)O` was “inactive”.
Take `C[C@]12CC[C@@H]3c4ccc(O)cc4CC[C@H]3[C@@H]1CC[C@H]2O`: the Potency entry was “inactive”.
For `CC(=O)Nc1ccc2c(c1)Cc1cc(NC(C)=O)ccc1-2`, the Potency entry is “inactive”.
Take `c1ccc2cc3ccccc3cc2c1`: the Potency entry was “inactive”.
Turning to `CN(C)/N=N/c1nc[nH]c1C(N)=O`, the Potency result is “inactive”.
On to `C[N+](C)(C)CCO`, for which the Potency result was “inactive”.
For the molecule `C=C1C[C@H]2[C@@H]3C=C(C)C4=CC(=O)CC[C@]4(C)[C@H]3CC[C@]2(C)[C@@]1(OC(C)=O)C(C)=O`, the Potency entry is “inactive”.
As to `CCCOCCO`, the Potency entry is “inactive”.
Next, `C/C=C/C(=O)N(CC)c1ccccc1C`: “inactive”; `C=CCCCCCCCCCC`: “inactive”; `CC(=O)O[C@]1(C(C)=O)CC[C@H]2[C@@H]3C=C(Cl)C4=CC(=O)CC[C@]4(C)[C@H]3CC[C@@]21C`: “inactive”.
`CCC(=O)O[C@H]1[C@H](O[C@@H]2[C@@H](C)[C@H](O[C@H]3C[C@@](C)(OC)[C@@H](O)[C@H](C)O3)[C@@H](C)C(=O)O[C@H](CC)[C@@](C)(O)[C@H](O)[C@@H](C)C(=O)[C@H](C)C[C@@]2(C)O)O[C@H](C)C[C@@H]1N(C)C`: the Potency result is “inactive”.
`CC(=O)[C@@]1(O)CC[C@H]2[C@@H]3C[C@H](C)C4=CC(=O)C=C[C@]4(C)[C@@]3(F)[C@@H](O)C[C@@]21C`: the Potency entry is “inactive”.
Turning to `COC(=O)c1ccc(C)cc1`, the Potency result is “inactive”.
The value for `CCC/C=C/C=O` was “inactive”; that for `CC/C=C\C/C=C\C/C=C\CCCCCCCC(=O)O` was “inactive”.
Take `CCCCCCCCCCC(CO)CCCCCCCC` (stereo not given): the Potency entry was “inactive”.
As to `Cc1ccc(N)c([N+](=O)[O-])c1`, the Potency result was “inactive”.
